Measured values: PubChem BioAssay AID1508619 (National Center for Advancing Translational Sciences (NCATS), 2020)
Inconclusive results are not listed. Unmarked numbers belong to inactive results. Activity calls are given as the source filed them. Calls follow the shape of the dose curve; as a rule, active = well fitted inhibition curve with a large enough effect; inconclusive = small, poorly fitted or top-dose-only effect; inactive = no such curve, though single readings can be large or run the other way.

assay: Counterscreen qHTS for Identification of Calcium Integrin Binding Protein 1 (CIB1) Competitor; settings: series mostly up to 114 µM; activity, negative = inhibition: at the top concentration
Excerpt: Assay Provider: Ulhas P. Naik, PhD
Sidney Kimmel Medical College
Thomas Jefferson University, Philadelphia, PA
Primary function of platelets is to maintain hemostasis. At the site of vascular injury, platelets adhere to adhesive proteins such as collagen and von Willebrand factor. Adherent platelets are activated and generate soluble platelet agonists such as thrombin, ADP and thromboxane A2. Following exposure of circulating platelets to these agonists, results in platelet shape change, granule secretion and activation of platelet integrin alphaIIb-beta3. Ligand binding to activated integrin alphaIIb-beta3 triggers outside-in signaling, leading to platelet aggregation, stabilization of platelet plug, and clot retraction. Upon atherosclerotic plaque rupture also causes platelet plug formation, which underlies a number of cardiovascular diseases such as myocardial infraction and stroke. A number of anti-platelet drugs such as aspirin, clopidogrel, prasugrel, vorapaxar, and eptifibatide are currently available to prevent the thrombotic complications. However, these anti-platelet agents have several limitations including inherent variability in individual responses, developing resistance, and serious bleeding side effects. For these reasons they are not suitable for long-term protection. Based on the experiences with current anti-platelet drugs, it appears that the most useful therapeutic approach is to intersect the secondary responses such as integrin outside-in signaling or recruitment of platelets by TxA2 and secreted ADP. Compounds, which can largely preserve the primary hemostatic function of platelets but inhibit secondary response will be most desired therapeutic agents for treatment of cardiovascular disease.
CIB1 is a calcium integrin binding protein, which specifically interact with the alphaIIb subunit of integrin alphaIIb-beta3. Binding of CIB1 to alphaIIb regulates the outside-in signaling in platelets, which is needed for thrombus stabilization and thrombus growth. […] Therefore, we propose that discovery of a small molecule that can prevent the association of CIB1 and alphaIIb-beta3 will be a potential anti-platelet agent that can block the thrombus formation without undue effect on hemostasis.
To develop fluorescence polarization (FP) assay using fluorescently labeled alphaIIb peptide and CIB1 protein. Using FP assay characterize the binding affinity, competitive inhibition, and acceptable Z factor (0.5 to1) in order to perform the HTS to identify small molecule compound that can prevent CIB1 binding to platelet integrin alphaIIb-beta3. Active compounds were re-acquired and validated using confirmatory and counterscreens (using 100 nM scrambled peptide).
[1] Naik MU, Nigam A, Manrai P, et al. CIB1 deficiency results in impaired thrombosis: the potential role of CIB1 in outside-in signaling through integrin alpha IIb beta 3. J Thromb Haemost. 2009;7(11):1906-1914. doi:10.1111/j.1538-7836.2009.03581.
SEQUENCE No. (1, 2, 3, etc.); […] (e.g., Cells, Incubation, Reagent, etc.); VALUE and DESCRIPTION.
1; Reagent; 3 uL; Protein or buffer (4/3x)
2; Compound; 46 nL; Control inhibitor / compound library
3; Time; 15 min; Room temperature incubation
4; Reagent; 1 uL; Fluorescent labeled peptide (4x)
5; Time; 1000 rpm; Centrifuge
6; Time; 15 min; Room temperature incubation
7; Detection; Ex 480/ Em 540; ViewLux Fluorescence Read
NOTES (numbers refer to sequence above)
1; Protein Mixture: C1B1-GST (final concentrations of 1 uM). Buffer composition: 5 mM HEPES pH 7.4, 125 mM NaCl, 5 mM CaCl2, 0.01% Tween20.
2; Control Inhibitor: unlabeled peptide (final concentration range 17.4 nM to 572 uM). Compound Library final concentration range 18.3 nM to 114 uM.
3; Room temperature incubation.
4; Fluorescent Labeled Peptide: FITC-alphaIIb (final concentration of 100 nM). Sequence of Scrambled peptide: Acetyl-[…]-FITC (purity is 95.37%).
6; Room temperature incubation.
[…]
% is scaled to controls: 0 for no effect and ±100 for the full control effect; potency is read from the fitted curve at half-maximal effect.

Structure (SMILES)	activity, negative = inhibition	Potency
COc1nn(CSP(=S)(OC)OC)c(=O)s1	-8.92% [at 229 µM]	
CC1=C(O)C(=O)C=C2C1=CC=C1[C@@]2(C)CC[C@@]2(C)[C@@H]3C[C@](C)(C(=O)O)CC[C@]3(C)CC[C@]12C		44.7 µM (active)
O=c1c(C2CC(c3ccc(-c4ccc(Br)cc4)cc3)Cc3ccccc32)c(O)sc2ccccc12 (stereo not given)	88.6%	
COC[C@H]1OC(=O)c2coc3c2[C@@]1(C)C1=C(C3=O)C2CCC(=O)[C@@]2(C)C[C@H]1OC(C)=O (stereo not given in full)	-9.28%	
Cc1ccc([N+](=O)[O-])[c]2c1[O][Hg]2	131%	
CN(C)C(=S)SSC(=S)N(C)C	1.45%	
CC(=O)[O][Hg][c]1ccccc1	130%	
S=C(SSC(=S)N1CCCCC1)N1CCCCC1	19.7%	
O=c1oc2ccccc2c(O)c1C(CC(O)c1ccc(-c2ccc(Br)cc2)cc1)c1ccccc1 (stereo not given)	79.8%	
CCCCCCCCCCCCCCCC[N+](C)(C)C	4.61%	
O=C1OC(c2ccc(O)c(S(=O)(=O)O)c2)(c2ccc(O)c(S(=O)(=O)O)c2)c2c(Br)c(Br)c(Br)c(Br)c21	42.2%	
CN(C)CCc1c[nH]c2cccc(O)c12		89.1 µM (active)
N[C@@H](Cc1ccc(Oc2cc(I)c(O)c(I)c2)c(I)c1)C(=O)O	-9.7%	
C[CH2][Hg][S]c1ccccc1C(=O)O	-2.63%	
O=C1C(I)=CC(=C(c2cc(I)c(O)c(I)c2)c2ccccc2C(=O)O)C=C1I	334%	
